An excerpt weighted towards active compounds, which were near 10% of everything screened.
SW480 rereplic = DNA re-replication induction in SW480 cells; 1.8% of 340,000 active; Potency, µM (highest dose often 46.1 µM), hits mostly activators; SW480 DNA re-replication, Hoechst DNA content imaging, 48 h; also: nearly all actives have a fitted effect of over 55% in size
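Readout is total intensity of Hoechst-stained nuclei, excited at 405 nm and collected at 500-530 nm. Compound treatment lasted 48 hr at 37 C in 5% CO2 before staining.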
MCF10A rerep = induces DNA re-replication in MCF 10a normal breast cells. 2.9% of 350,000 active. MCF 10A DNA re-replication, Hoechst nuclear intensity, 48 h. Potency, µM (top dose mostly 46.1 µM), actives largely listed as activators; also: nearly all actives have a fitted effect of over 50% in size
RORgamma inh = ROR gamma (mouse) transcription inhibition | P51450 | Drosophila S2 Gal4-RORgamma UAS-luciferase reporter, 20 h | Potency, µM (titrated, usually from 53.6 µM), actives largely listed as inhibitors | 5.4% of 310,000 active; also: nearly all actives have a fitted effect of over 60% in size
Target sequence (P51450 whole entry, looked up, the tested form may be a part): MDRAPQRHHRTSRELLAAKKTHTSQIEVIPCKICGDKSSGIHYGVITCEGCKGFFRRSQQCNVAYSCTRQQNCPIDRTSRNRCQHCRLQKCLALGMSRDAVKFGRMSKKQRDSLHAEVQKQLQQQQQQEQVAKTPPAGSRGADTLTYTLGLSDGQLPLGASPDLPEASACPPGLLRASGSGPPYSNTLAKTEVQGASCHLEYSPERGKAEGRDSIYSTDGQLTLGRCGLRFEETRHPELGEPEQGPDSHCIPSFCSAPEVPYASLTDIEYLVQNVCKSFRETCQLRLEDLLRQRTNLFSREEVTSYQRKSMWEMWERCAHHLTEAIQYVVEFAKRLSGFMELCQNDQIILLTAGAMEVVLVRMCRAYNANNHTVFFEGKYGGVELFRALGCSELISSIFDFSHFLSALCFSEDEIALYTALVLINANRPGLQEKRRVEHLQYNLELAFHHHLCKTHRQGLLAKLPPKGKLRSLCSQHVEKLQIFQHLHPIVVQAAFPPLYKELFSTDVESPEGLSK
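Luciferase reporter read in Schneider cells carrying Gal4-RORγ (mouse) and UAS-Photinus luciferase; cells given compound 1 h before 700 uM copper sulfate induction, then incubated 20 h at ambient temperature.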
KB-3-1 cytotox = kills parental KB-3-1 adenocarcinoma cells. 1.4% of 400,000 active. Potency, µM (top dose mostly 46.1 µM), actives largely listed as cytotoxic. KB-3-1 viability, CellTiter-Glo ATP luminescence, 72 h; also: nearly all actives have a fitted effect of over 60% in size
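Viability of parental KB-3-1 cells, measured by CellTiter-Glo luminescence, followed a 72 h incubation at 37 °C with pinned compounds in phenol-red-free DMEM containing 10% FBS.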
Gal4-VP16 FLuc = Gal4-VP16 reporter inhibition counter-screen. Drosophila S2 Gal4-VP16 UAS-luciferase, luminescence, 20 h. Potency, µM (doses to about 53.6 µM), usual class: inhibitors. 3.5% of 310,000 active. AID 2546;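 also: Gal4-VP16 expression switched on by copper sulfate through the metallothionein promoter; nearly all actives have a fitted effect of over 50% in size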
KB-V1 cytotox = kills drug-selected multidrug resistant KB-V1 cells; AID 1347076; KB-V1 MDR cells viability, CellTiter-Glo, 72 h; Potency, µM (top dose mostly 46.1 µM), hits mostly cytotoxic; 3.4% of 400,000 active; also: nearly all actives have a fitted effect of over 60% in size
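Readout: CellTiter-Glo luminescence, 10 min after addition. Cells: KB-V1 MDR subline, 72 h at 37 degrees C with compound. Analysis: corrected, normalized data fitted to concentration-effect curves.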
A number is an active result; – = inactive; ? = inconclusive; · = not tested or not shown; [ ] = remark or other dose. Calls follow the shape of the dose curve; as a rule, active = well fitted curve in the direction sought with a large enough effect; inconclusive = small, poorly fitted or top-dose-only effect, or another doubt; inactive = no such curve, though single readings can be large; an effect the other way counts as inactive or inconclusive.

SMILES	SW480 rereplic	MCF10A rerep	RORgamma inh	KB-3-1 cytotox	Gal4-VP16 FLuc	KB-V1 cytotox
CC[C@H](C)[C@H](N)C(=O)N[C@H](C(=O)N[C@@H](CO)C(=O)N[C@@H](C)C(=O)N[C@H](C(=O)N[C@H](C(=O)NCC(=O)N[C@H](C(=O)N[C@@H](CC(C)C)C(=O)O)[C@@H](C)CC)C(C)C)C(C)C)[C@@H](C)CC	·	·	–	·	–	·
CCc1ccc(-c2nc(CN3CCC(C(=O)NCc4ccco4)CC3)c(C)o2)cc1	–	?	–	?	–	9.2µM
CCOc1ccc(-c2nc(=S)[nH][nH]2)cc1	–	–	5µM	–	22µM	–
O=C(NCc1ccccc1Cl)c1cnc2sc(N3CCCCC3)nn2c1=O	·	·	·	–	·	–
CC(=O)c1cccc(NC(=S)NC(=O)CC(C)(C)C)c1	–	–	13µM	–	?	–
COc1ccc(OCCCCN(C)Cc2ccccc2)cc1	–	?	–[1.91 µM]	–	–	–
O=C(CCCCn1c(=O)c2ccccc2n(CC(=O)Nc2cccc(F)c2)c1=O)NCc1ccccc1Cl	·	·	·	–	·	–
CCCNC(=O)c1cc(S(=O)(=O)N2CCc3ccccc32)cn1C	–	–	?	–	14µM	?
NC(=S)Nc1cccc2cccnc12	–	–	?	–	–	–
CCOc1ccc2nc(NC(=O)c3ccccn3)sc2c1	?	?	0.71µM	?	2.8µM	?
COc1ccccc1Cn1c(C)c(C(=O)NCc2ccc3c(c2)OCCO3)sc1=O	·	·	·	–	·	?
CC(C)(C)OC(=O)NCCCCCNC(=O)c1[nH]cnc1C(=O)N[C@@H](Cc1ccccc1)C(=O)OC(C)(C)C	?	?	·	–	·	–
O=c1c2cc(N3CCOCC3)ccc2[nH]c(=S)n1CCCN1CCCC1	–	–	–	–	–	?
O=C(c1ccc(F)cc1)c1cn(Cc2ccccc2)c2cc3c(cc2c1=O)OCO3	·	·	·	–	·	–
CCc1nnc(NC(=O)c2ncc(Cl)c(Cl)c2Cl)s1	–	–	3.2µM	–	4µM	–
COc1cc(C(=O)Nc2ccc3oc(-c4ccccc4)nc3c2)cc(OC)c1OC	·	·	·	–	·	8.2µM
COc1cc(/C=C2/C(=N)N3C=CSC3=NC2=O)ccc1OCCCOc1cc(C)ccc1C	–	?	10µM	?	11µM	?
S=C1SCN(CC2CC2)CN1CC1CC1	5.8µM	–	7.9µM	–	7.1µM	–
c1ccc(-c2nnc(CSc3nc4ccccc4[nH]3)o2)cc1	–	–	–	–	–	13µM
CN1CCN(c2nc3c(c(=O)[nH]c(=O)n3C)n2CCCSc2nnnn2-c2ccccc2)CC1	–	–	–	–	–	–
CCc1ccc(N2C(=O)C(Cl)=C(N3CCOCC3)C2=O)cc1	–	–	–	–	12.6µM	–
COc1ccc(C(NC(=O)COc2ccc(C#N)cc2)c2ccc(OC)cc2)cc1	·	·	·	–	·	–
FC(F)(F)c1cnc(NNC(=S)Nc2ccc(Cl)cc2)c(Cl)c1	?	14.6µM	5.62µM	?	7.94µM	–
Cc1ccc(CNCC(O)(c2ccc(F)cc2)c2ccc(F)cc2)cc1	?	?	?	–	?	–
Cc1nc2[nH]c(=S)n(C)c(=O)c2nc1C	26µM	–	–	–	–	–
CCCN(CCC)C(=O)c1nn(C)c2c1CSc1ccc(C)cc1-2	·	·	·	–	·	–
Cc1ccc(-c2nsc3c(N4CCC(C(N)=O)CC4)ncnc23)cc1	–	–	?	–	0.63µM	–
Cc1ccc(NC(=S)NCCc2ccc(S(N)(=O)=O)cc2)cc1C	–	–	?	–	–	–
C=CCn1c(SCC#N)nc2cc(Cl)ccc2c1=O	·	·	·	–	·	–
COc1ccc(NC(=S)N/N=C/c2ccc(F)c(F)c2)cc1	?	?	3.2µM	?	5µM	?

High-throughput results: PubChem, National Center for Advancing Translational Sciences (NCATS)
